{"source": "PubChem BioAssay (NCI)", "note": "The panel holds about 83,000 compounds, 20% with a hit somewhere; the sample as a whole holds those more often.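 Each cell line was grown in a 96-well plate and treated with one concentration of compound for 48 hours. Values below 10 were considered active.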 Active and inactive are the calls of the source."}
{"test_system": "NCI-H23 lung", "experiment": "NCI-60 one-dose screen, 48 h (100 = growth as untreated, 0 = no growth, -100 = all killed)", "settings": "10 µM unless noted"}
{"smiles": "O=[N+]([O-])c1cc2c(cc1Br)-c1ccccc1C2", "growth": "84.7% (inactive)"}
{"smiles": "Clc1ccc(Nc2nc(Nc3ccccc3)nc(Nc3ccc(-c4cc(-c5ccc(Cl)cc5)on4)cc3)n2)cc1", "growth": "72.2% (inactive)"}
{"smiles": "Cc1cc(=O)c2c(C)ccc(C)c2[nH]1", "growth": "100% (inactive)"}
{"smiles": "Cc1cc(=O)[nH]n1-c1cc(Cl)ccc1N", "growth": "107% (inactive)"}
{"smiles": "CC(C)OC1=C(Cl)C(=O)c2ccccc2C1=O", "growth": "81.8% (inactive)"}
{"smiles": "COc1cccc(C2CC(=O)Nc3cc4c(cc32)OCO4)c1OC", "note": "(stereo not drawn)", "growth": "92.3% (inactive)"}
{"smiles": "COc1ccccc1CNCCCCCCCCCCCCN1C(=O)c2ccc3c4c(ccc(c24)C1=O)C(=O)N(CCCCCCCCCCCCNCc1ccccc1OC)C3=O", "growth": "-47.6% (active)"}
{"smiles": "O=C1C=CC(=O)N1CCCCCCCCCCN1C(=O)C=CC1=O", "growth": "85.2% (inactive)"}
{"smiles": "Cc1ccc(N=c2nc3sc4c(C)ccc(C)c4n3c(N)c2C#N)cc1", "growth": "90.2% (inactive)"}
{"smiles": "COc1cc2nc(SCc3cc(OC)c(OC)c(OC)c3)n(-c3ccccc3OC)c(=O)c2cc1OC", "growth": "79.9% (inactive)"}
{"smiles": "Cc1nc2nc(C(F)(F)F)[nH]c2nc1C", "growth": "107% (inactive)"}
{"smiles": "CC(C)(C)[Si](C)(C)OC1[C@@H](CNC(=O)NC(=O)CCl)O[C@@H](n2cnc3c(N)ncnc32)[C@H]1O[Si](C)(C)C(C)(C)C", "note": "(stereo partly drawn)", "growth": "-72.4% (active)"}
{"smiles": "Fc1ccccc1Nc1ccc2nnc(-c3ccncc3)n2n1", "growth": "93.1% (inactive)"}
{"smiles": "NC(=O)c1nc2c([nH]c1=O)CCCC2", "growth": "104% (inactive)"}
{"smiles": "CCN1CCN(C(=S)SCC(=O)Nc2nc3ccc(OC)cc3s2)CC1", "growth": "100% (inactive)"}
{"smiles": "O=C(NCc1cccnc1)c1ccc([N+](=O)[O-])o1", "growth": "-89.1% (active)"}
{"smiles": "N#CC1=C(N)Oc2cc(N)ccc2C1c1ccc(F)cc1", "note": "(stereo not drawn)", "growth": "81.6% (inactive)"}
{"smiles": "O=c1[nH]c(-c2ccncc2)nc2sc3c(c12)CCCCCC3", "growth": "88.5% (inactive)"}
{"smiles": "CC1SC(c2cccc(Oc3ccccc3)c2)N(CCc2cccs2)C1=O", "note": "(stereo not drawn)", "growth": "-14.2% (active)"}
{"smiles": "COc1ccc(-c2c(-c3cc4c(c(OC)c3OC)OCO4)noc2N)cc1", "growth": "42.5% (inactive)"}
{"smiles": "c1ccc(-c2n(Cc3ccc4ccccc4n3)c3ccccc3[n+]2Cc2ccc3ccccc3n2)cc1", "growth": "-5.45% (active)"}
{"smiles": "O=S(=O)(Nc1ncccn1)c1ccc(Nc2ccc3nnc(-c4ccncc4)n3n2)cc1", "growth": "99.6% (inactive)"}
{"smiles": "CC(=O)c1cc(C)c(OC(=O)c2ccccc2)c(C)c1", "growth": "89.8% (inactive)"}
{"smiles": "Oc1ccccc1/C=N/Nc1nc2ccccc2s1", "growth": "59.4% (inactive)"}
{"smiles": "O=C1NC(=S)S/C1=C\\c1cccc([N+](=O)[O-])c1", "growth": "89.6% (inactive)"}
{"smiles": "COCCOC1=C(Cl)C(=O)c2ccccc2C1=O", "growth": "29% (inactive)"}
{"smiles": "O=C1NC(=O)C(CSc2ccccc2)(c2ccccc2)N1", "note": "(stereo not drawn)", "growth": "97.7% (inactive)"}
{"smiles": "Clc1ccccc1Nc1ccc2nnc(-c3ccncc3)n2n1", "growth": "101% (inactive)"}
{"smiles": "COc1cc(CNCCCN2C(=O)c3ccc4c5c(ccc(c35)C2=O)C(=O)N(CCCNCc2cc(OC)c(OC)c(OC)c2)C4=O)cc(OC)c1OC", "growth": "-74.8% (active)"}
{"smiles": "O=C1C(OCCOc2ccccc2)=C(OCCOc2ccccc2)C(=O)c2ccccc21", "growth": "16.3% (inactive)"}
{"smiles": "COc1ccc(OC)c(C2C(C#N)=C(N)Oc3cc(O)ccc32)c1", "note": "(stereo not drawn)", "growth": "88% (inactive)"}
{"smiles": "O=C1c2ccccc2C(=O)c2c(Nc3ccc(CCO)cc3)ccc(O)c21", "growth": "93.3% (inactive)"}
{"smiles": "CCOC(=O)c1c(Cl)c2c(n1Cc1ccc(OC)cc1)-c1oncc1CCC2", "growth": "86.5% (inactive)"}
{"smiles": "Cc1oc2c(c1C(=O)N1CC[C@@H](N)C1)C(=O)c1c(c(O)c3ccccc3c1O)C2=O", "growth": "45.3% (inactive)"}
{"smiles": "O=C1c2[nH]cc(CN[C@@H]3CCCN3)c2C(=O)c2c1c(O)c1ccccc1c2O", "growth": "-53.7% (active)"}
{"smiles": "O=C1C(N2CCOCC2)=Cc2cccc3cccc1c23", "growth": "100% (inactive)"}
{"smiles": "COc1ccc(Cn2c(Br)c3c(c2-c2cc(OC)c(OC)c(OC)c2)CCc2sc(N)nc2-3)cc1", "growth": "38.1% (inactive)"}
{"smiles": "Nc1nc2c(s1)CCc1c-2c(Br)n(Cc2ccccc2)c1Br", "growth": "91.8% (inactive)"}
{"smiles": "COC(=O)/C=C1/CCC2C3CCC4=CC(=O)C(Br)CC4(C)C3C(=O)CC12C", "note": "(stereo not drawn)", "growth": "67.5% (inactive)"}
{"test_system": "NCI-H322M lung", "experiment": "NCI-60 one-dose screen, 48 h (100 = growth as untreated, 0 = no growth, -100 = all killed)", "settings": "10 µM unless noted"}
{"smiles": "O=[N+]([O-])c1cc2c(cc1Br)-c1ccccc1C2", "growth": "115% (inactive)"}
{"smiles": "Clc1ccc(Nc2nc(Nc3ccccc3)nc(Nc3ccc(-c4cc(-c5ccc(Cl)cc5)on4)cc3)n2)cc1", "growth": "77.6% (inactive)"}
{"smiles": "Cc1cc(=O)c2c(C)ccc(C)c2[nH]1", "growth": "109% (inactive)"}
{"smiles": "Cc1cc(=O)[nH]n1-c1cc(Cl)ccc1N", "growth": "112% (inactive)"}
{"smiles": "CC(C)OC1=C(Cl)C(=O)c2ccccc2C1=O", "growth": "95% (inactive)"}
{"smiles": "COc1cccc(C2CC(=O)Nc3cc4c(cc32)OCO4)c1OC", "note": "(stereo not drawn)", "growth": "88.3% (inactive)"}
{"smiles": "COc1ccccc1CNCCCCCCCCCCCCN1C(=O)c2ccc3c4c(ccc(c24)C1=O)C(=O)N(CCCCCCCCCCCCNCc1ccccc1OC)C3=O", "growth": "111% (inactive)"}
{"smiles": "O=C1C=CC(=O)N1CCCCCCCCCCN1C(=O)C=CC1=O", "growth": "109% (inactive)"}
{"smiles": "Cc1ccc(N=c2nc3sc4c(C)ccc(C)c4n3c(N)c2C#N)cc1", "growth": "113% (inactive)"}
{"smiles": "COc1cc2nc(SCc3cc(OC)c(OC)c(OC)c3)n(-c3ccccc3OC)c(=O)c2cc1OC", "growth": "85.1% (inactive)"}
{"smiles": "Cc1nc2nc(C(F)(F)F)[nH]c2nc1C", "growth": "110% (inactive)"}
{"smiles": "CC(C)(C)[Si](C)(C)OC1[C@@H](CNC(=O)NC(=O)CCl)O[C@@H](n2cnc3c(N)ncnc32)[C@H]1O[Si](C)(C)C(C)(C)C", "note": "(stereo partly drawn)", "growth": "111% (inactive)"}
{"smiles": "Fc1ccccc1Nc1ccc2nnc(-c3ccncc3)n2n1", "growth": "104% (inactive)"}
{"smiles": "NC(=O)c1nc2c([nH]c1=O)CCCC2", "growth": "120% (inactive)"}
{"smiles": "CCN1CCN(C(=S)SCC(=O)Nc2nc3ccc(OC)cc3s2)CC1", "growth": "92.3% (inactive)"}
{"smiles": "O=C(NCc1cccnc1)c1ccc([N+](=O)[O-])o1", "growth": "-6.13% (active)"}
{"smiles": "N#CC1=C(N)Oc2cc(N)ccc2C1c1ccc(F)cc1", "note": "(stereo not drawn)", "growth": "82.6% (inactive)"}
{"smiles": "O=c1[nH]c(-c2ccncc2)nc2sc3c(c12)CCCCCC3", "growth": "59.4% (inactive)"}
{"smiles": "CC1SC(c2cccc(Oc3ccccc3)c2)N(CCc2cccs2)C1=O", "note": "(stereo not drawn)", "growth": "4.21% (active)"}
{"smiles": "COc1ccc(-c2c(-c3cc4c(c(OC)c3OC)OCO4)noc2N)cc1", "growth": "54.2% (inactive)"}
{"smiles": "c1ccc(-c2n(Cc3ccc4ccccc4n3)c3ccccc3[n+]2Cc2ccc3ccccc3n2)cc1", "growth": "14.3% (inactive)"}
{"smiles": "O=S(=O)(Nc1ncccn1)c1ccc(Nc2ccc3nnc(-c4ccncc4)n3n2)cc1", "growth": "112% (inactive)"}
{"smiles": "CC(=O)c1cc(C)c(OC(=O)c2ccccc2)c(C)c1", "growth": "119% (inactive)"}
{"smiles": "Oc1ccccc1/C=N/Nc1nc2ccccc2s1", "growth": "63.1% (inactive)"}
{"smiles": "O=C1NC(=S)S/C1=C\\c1cccc([N+](=O)[O-])c1", "growth": "132% (inactive)"}
{"smiles": "COCCOC1=C(Cl)C(=O)c2ccccc2C1=O", "growth": "95.6% (inactive)"}
{"smiles": "O=C1NC(=O)C(CSc2ccccc2)(c2ccccc2)N1", "note": "(stereo not drawn)", "growth": "86.5% (inactive)"}
{"smiles": "Clc1ccccc1Nc1ccc2nnc(-c3ccncc3)n2n1", "growth": "102% (inactive)"}
{"smiles": "COc1cc(CNCCCN2C(=O)c3ccc4c5c(ccc(c35)C2=O)C(=O)N(CCCNCc2cc(OC)c(OC)c(OC)c2)C4=O)cc(OC)c1OC", "growth": "-24.2% (active)"}
{"smiles": "O=C1C(OCCOc2ccccc2)=C(OCCOc2ccccc2)C(=O)c2ccccc21", "growth": "60.3% (inactive)"}
{"smiles": "COc1ccc(OC)c(C2C(C#N)=C(N)Oc3cc(O)ccc32)c1", "note": "(stereo not drawn)", "growth": "102% (inactive)"}
{"smiles": "O=C1c2ccccc2C(=O)c2c(Nc3ccc(CCO)cc3)ccc(O)c21", "growth": "68.5% (inactive)"}
{"smiles": "CCOC(=O)c1c(Cl)c2c(n1Cc1ccc(OC)cc1)-c1oncc1CCC2", "growth": "95.2% (inactive)"}
{"smiles": "Cc1oc2c(c1C(=O)N1CC[C@@H](N)C1)C(=O)c1c(c(O)c3ccccc3c1O)C2=O", "growth": "33.5% (inactive)"}
{"smiles": "O=C1c2[nH]cc(CN[C@@H]3CCCN3)c2C(=O)c2c1c(O)c1ccccc1c2O", "growth": "-95% (active)"}
{"smiles": "O=C1C(N2CCOCC2)=Cc2cccc3cccc1c23", "growth": "111% (inactive)"}
{"smiles": "COc1ccc(Cn2c(Br)c3c(c2-c2cc(OC)c(OC)c(OC)c2)CCc2sc(N)nc2-3)cc1", "growth": "46% (inactive)"}
{"smiles": "Nc1nc2c(s1)CCc1c-2c(Br)n(Cc2ccccc2)c1Br", "growth": "99.8% (inactive)"}
{"smiles": "COC(=O)/C=C1/CCC2C3CCC4=CC(=O)C(Br)CC4(C)C3C(=O)CC12C", "note": "(stereo not drawn)", "growth": "115% (inactive)"}
